Test results: PubChem BioAssay (NCI)
Compounds without any hit were thinned out: in the full panel of roughly 79,000, 15% have a hit. Unmarked numbers belong to inactive results. Activity calls are given as the source filed them. Rule as the data show it: active = growth inhibition above about 70%; inactive = the rest.

How the values were obtained:
[1] = NCI Yeast Anticancer Drug Screen. Data for the rad50 strain (AID 155);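 also: 0% = growth of vehicle-only cultures of the same strain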; conditions: S. cerevisiae rad50 strain growth inhibition, hits give high values
How it was run: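 Growth of the mutant yeast was measured after compound exposure and referenced to vehicle-treated cultures.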

[2] = NCI Yeast Anticancer Drug Screen. Data for the mec2-1 strain (AID 157); conditions: S. cerevisiae mec2-1 strain, hits give high values
How it was run: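 mec2-1 yeast strain, carrying an alteration in DNA damage repair or cell cycle control, was exposed to compounds; growth inhibition was measured relative to vehicle-treated controls.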

[3] = NCI Yeast Anticancer Drug Screen. Data for the sgs1 mgt1 strain (AID 161);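 also: 0% = growth of cultures given vehicle only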; conditions: S. cerevisiae sgs1 mgt1 strain, hits give high values
How it was run: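 Growth of a repair-deficient yeast mutant was monitored after compound treatment and expressed as inhibition relative to vehicle-treated cultures.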

[4] = NCI Yeast Anticancer Drug Screen. Data for the cln2 rad14 strain (AID 165);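 also: 0% = growth equal to vehicle treated cultures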; conditions: S. cerevisiae cln2 rad14 strain, hits give high values
How it was run: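 Yeast carrying cln2 and rad14 alterations (cell cycle control and DNA damage repair) were exposed to compounds. Growth inhibition was measured against vehicle-treated controls.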

[5] = NCI Yeast Anticancer Drug Screen. Data for the bub3 strain (AID 167); conditions: S. cerevisiae bub3 mutant strain, hits give high values
How it was run: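 Whole-cell yeast assay. The mutant strain was incubated with compounds, and growth inhibition was determined by comparison with vehicle-treated cells.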

[6] = NCI Yeast Anticancer Drug Screen. Data for the mlh1 rad18 strain (AID 175); conditions: S. cerevisiae mlh1 rad18 strain growth inhibition, hits give high values
How it was run: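 Growth inhibition of the yeast strain was measured after compound exposure and expressed relative to vehicle-treated controls. The strain carries defined defects in DNA damage repair.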

[7] = at 5.0 µM (retest, dose inferred, filed as 0.5)
[8] = at 50.0 µM (retest, dose inferred, filed as 5.0)

| Compound | growth inhibition [1, 7] | growth inhibition [1, 8] | growth inhibition ([1]; at 50.0 µM) | growth inhibition [2, 7] | growth inhibition [2, 8] | growth inhibition ([2]; at 50.0 µM) | growth inhibition [3, 7] | growth inhibition [3, 8] | growth inhibition ([3]; at 50.0 µM) | growth inhibition [4, 7] | growth inhibition [4, 8] | growth inhibition ([4]; at 50.0 µM) | growth inhibition [5, 7] | growth inhibition [5, 8] | growth inhibition ([5]; at 50.0 µM) | growth inhibition [6, 7] | growth inhibition [6, 8] | growth inhibition ([6]; at 50.0 µM) |
| --- | --- | --- | --- | --- | --- | --- | --- | --- | --- | --- | --- | --- | --- | --- | --- | --- | --- | --- |
| CCCCN(CCCC)/N=C\C1=C2NC(=O)/C(C)=C\C=C/C(OC)C(OC(N)=O)/C(C)=C/C(C)C(O)C(OC)CC(C)CC(=C(OC)C1=O)C2=O (configuration not stated) | 2% | 81% (active) | 54.4% | -2% | 87% (active) | 48.4% | -4% | 89% (active) | 47.9% | -8% | 78% (active) | 47.6% | -3% | 32% | 44% | -2% | 80% (active) | 60.5% |
| Cc1cc(Oc2nc(Cl)nc(C(Cl)(Cl)Cl)c2Cl)cc(C)c1N(C)C (tested in a mixture with another compound) | -5% | 10% | 92.8% (active) | -6% | -3% | 95.8% (active) | -2% | 10% | 95.5% (active) | -12% | -9% | 91.9% (active) | 7% | 30% | 92.6% (active) | -8% | -5% | 95.7% (active) |
| CN(Nc1ccc(Cl)cc1)c1ccc(Cl)cc1 | 1% | 95% (active) | 73.2% (active) | 12% | 98% (active) | 64% | 0% | 97% (active) | 79.2% (active) | 5% | 95% (active) | 53.1% | 9% | 97% (active) | 77% (active) | -9% | 96% (active) | 75.3% (active) |
| Cc1ccsc1C(=S)Nc1ccc(Cl)c(/C=N/OC(C)C)c1 | 4% | 15% | 32% | 9% | 14% | 19.9% | 7% | 31% | 21.6% | 2% | 17% | 44.8% | 13% | 43% | 23.1% | 12% | 14% | 55.2% |
| CC(=O)O[C@@H]1CC(C)C2CC2C2=C(C(O)OC2O)[C@@H]1C(C)CCC=C(C)C (some centres not stated) | 19% | 98% (active) | 91.9% (active) | 92% (active) | 99% (active) | 93.7% (active) | 25% | 98% (active) | 93% (active) | 86% (active) | 98% (active) | 90% (active) | 99% (active) | 98% (active) | 92.4% (active) | 78% (active) | 98% (active) | 91.5% (active) |
| O=[N+]([O-])c1cnc(Sc2cncc[n+]2[O-])s1 | 99% (active) | 99% (active) | 99.5% (active) | 100% (active) | 100% (active) | 99.4% (active) | 99% (active) | 100% (active) | 99.3% (active) | 98% (active) | 99% (active) | 99.3% (active) | 99% (active) | 99% (active) | 99.5% (active) | 99% (active) | 99% (active) | 99.5% (active) |
| CC1(C)OC2OC(/C=C/[N+](=O)[O-])C3OC(C)(C)OC3C2O1 (configuration not stated) | 20% | 98% (active) | 8.25% | 3% | 98% (active) | 10.9% | -17% | 97% (active) | 13.2% | 17% | 99% (active) | 5.45% | -9% | 97% (active) | 4.75% | 17% | 97% (active) | 27.4% |
| COc1cc(/C=C/c2cc[n+](C)cc2)ccc1O | -11% | -14% | 26.1% | 12% | 7% | 31.7% | -18% | -17% | 12.4% | -2% | 16% | 79.5% (active) | 0% | 11% | 0.85% | -8% | -10% | -8.35% |
| [Cu+2].c1ccc2n[nH]nc2c1 | 99% (active) | 99% (active) | 98.8% (active) | 99% (active) | 99% (active) | 99.3% (active) | 98% (active) | 99% (active) | 98.5% (active) | 70% (active) | 99% (active) | 98.3% (active) | 96% (active) | 99% (active) | 98.6% (active) | 99% (active) | 99% (active) | 98.7% (active) |
| COc1cc(CNC(=O)CCCCCCCC/C=C/Br)ccc1O | -32% | 93% (active) | 84.7% (active) | -7% | 96% (active) | 85.8% (active) | -2% | 92% (active) | 90.5% (active) | -4% | 94% (active) | 85% (active) | -4% | 95% (active) | 87.6% (active) | -16% | 92% (active) | 87.5% (active) |
| CCCCCCCCCCOC1C(C(O)CNCCCN(C)C)OC2OC3(CCCCC3)OC21 (configuration not stated) | 1% | 97% (active) | 91.9% (active) | -27% | 98% (active) | 93.2% (active) | 7% | 98% (active) | 91% (active) | 21% | 97% (active) | 90.3% (active) | -24% | 98% (active) | 89% (active) | 5% | 97% (active) | 90.2% (active) |
| NC(=S)N1N=C2c3ccccc3CC[C@H]2[C@@H]1c1cccs1 | -52% | 20% | 59.6% | -4% | 40% | 34.4% | -26% | 63% | 80.6% (active) | 0% | 42% | 43.1% | -11% | 70% (active) | 60.2% | -17% | 68% | 51.3% |
| c1ccc([Si](C[CH2][Sn]([c]2ccccc2)([c]2ccccc2)[c]2ccccc2)(c2ccccc2)c2ccc([Si](C[CH2][Sn]([c]3ccccc3)([c]3ccccc3)[c]3ccccc3)(c3ccccc3)c3ccccc3)cc2)cc1 | 99% (active) | 98% (active) | 77.3% (active) | 99% (active) | 99% (active) | 89.5% (active) | 100% (active) | 98% (active) | 71.9% (active) | 99% (active) | 98% (active) | 83.8% (active) | 99% (active) | 98% (active) | 97.6% (active) | 99% (active) | 98% (active) | 73.1% (active) |
| Cc1cc(C)c(CCCC(=O)c2c(C)cc(C)cc2C)c(C)c1 | -7% | 28% | 9.85% | -4% | 1% | -1.6% | -7% | 23% | 9.85% | 1% | -10% | 29.1% | 1% | 6% | 15.6% | -3% | -12% | 9.75% |
| CCOC(=O)Cc1csc(/C=C/c2ccc(OC)c(OC)c2)n1 | -15% | 8% | 17.2% | -1% | 20% | 11.8% | -13% | 14% | 6.9% | 3% | 37% | -37.2% | 7% | 8% | -12.7% | 1% | 18% | 21.4% |
| O=C(CC(=O)c1ccccc1)CC(=O)c1ccccc1Cl | -1% | 85% (active) | 88.1% (active) | 8% | 88% (active) | 88% (active) | -2% | 90% (active) | 81.2% (active) | -5% | 81% (active) | 68.2% | -2% | 95% (active) | 78.8% (active) | 0% | 92% (active) | 85.7% (active) |
| NC(=S)Nc1c(Br)cc(Br)cc1Br | -1% | 91% (active) | 62.5% | 1% | 90% (active) | 33.5% | -1% | 84% (active) | 34.8% | 3% | 88% (active) | 23.1% | -6% | 80% (active) | 74% (active) | 2% | 88% (active) | 47% |
| COc1cc2c(c(OC)c1OC)-c1ccc(O)c(=O)cc1C(N=Cc1ccccc1)CC2 (configuration not stated) | -5% | -5% | -17.9% | -6% | -7% | -4.45% | -8% | -3% | -5.3% | -7% | 4% | 31.9% | -2% | -2% | 0.2% | -2% | 0% | 18.8% |
| Cn1c(CN(Cc2nc3ccccc3n2C)Cc2nc3ccccc3n2C)nc2ccccc21 | 7% | 73% (active) | 76.7% (active) | 2% | 85% (active) | 87.9% (active) | 3% | 72% (active) | 69.7% | 3% | 89% (active) | 68.8% | 4% | 47% | 56.2% | 3% | 80% (active) | 56% |
